Measurements reported in the supplement of paper PMC13380429.

What was measured:
[1] = test system: Vero E6 infected with SARS-CoV-2; experiment: morphology score (similarity to uninfected cells); higher = more like uninfected cells; settings: 24 h
[2] = test system: Vero E6 infected with SARS-CoV-2; experiment: SARS-CoV-2 infection rate relative to infected DMSO; higher = more infection, active = 60 or less; settings: 24 h

Compound	morphology score [1]	SARS-CoV-2 infection rate [2]
OCc1ccccc1O [salicyl-alcohol] (10 µM)	-0.0183	106% (inactive)
CC(=O)S[C@@H]1CC2=CC(=O)CC[C@]2(C)[C@H]2CC[C@@]3(C)[C@@H](CC[C@@]34CCC(=O)O4)[C@H]12 [spironolactone] (10 µM)	0.291	98.5% (inactive)
Cc1c(OCC(F)(F)F)ccnc1C[S+]([O-])c1nc2ccccc2[nH]1 (stereo not given) [lansoprazole] (10 µM)	0.115	99% (inactive)
CCOc1nc2cccc(C(=O)O)c2n1Cc1ccc(-c2ccccc2-c2nnn[nH]2)cc1 [candesartan] (10 µM)	0.175	105% (inactive)
Cc1oc(=O)oc1COC(=O)C1=C([C@H]2CCCO2)S[C@@H]2[C@@H]([C@@H](C)O)C(=O)N12 [faropenem-medoxomil] (10 µM)	-0.119	114% (inactive)
CCCN1CC(NS(=O)(=O)N(CC)CC)CC2Cc3c(O)cccc3CC21 (stereo not given) [quinagolide] (10 µM)	-0.243	112% (inactive)
CC(C)n1nc(-c2cc3cc(O)ccc3[nH]2)c2c(N)ncnc21 (10 µM)	-0.0614	95.5% (inactive)
C#C[C@]1(O)CC[C@H]2[C@@H]3CCC4=CC(=O)CCC4=C3C=C[C@@]21CC [gestrinone] (10 µM)	0.0853	103% (inactive)
COc1cc(OCc2cccc(-c3ccccc3)c2C)cc(OC)c1CN1CCCC[C@H]1C(=O)O [PD1-PDL-inhibitor-1] (10 µM)	0.00556	95% (inactive)
C[N+](C)(C)CCOP(=O)(O)OC[C@H](O)CO [choline-alfoscerate] (10 µM)	0.0475	114% (inactive)
